The source made the active and inactive calls. Unless noted, the rule behind the calls is not given here.

Assay [1] deals with XIP peptide (Xip251-270) binding. As to the kind of experiment: small-molecule binders of XIP peptide, primary screen, biochemical, small-molecule microarray, fluorescence 635/667 nm, 0.1 µg/mL protein (AID 1182). Conditions: fluorescent protein binding, 635 nm, higher = more signal, called active from +8 up or from −8 down.
The test system of another assay is XIP peptide (Xip251-270). As to the kind of experiment: small-molecule binders of XIP peptide, primary screen, biochemical, small-molecule microarray, fluorescence 635/667 nm, 0.5 µg/mL protein (AID 1183). Conditions: small-molecule microarray binding, fluorescence 635 nm; higher = more signal.
A short description of assay [2]: Plasmodium falciparum growth inhibition, primary screen, strain 3D7, DAPI fluorescence, 100 nL (AID 1184).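 Note: parasites grown inside human red blood cells in medium with human serum.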 The settings on record: P. falciparum 3D7 growth, 3 d, higher = more signal.
Assay [3] deals with Homeobox protein Hox-A13 (Mus musculus) (UniProt Q62424). As to the kind of experiment: inhibitors of HoxA13-DNA binding, primary screen, biochemical, fluorescence polarization, labeled oligonucleotide (AID 1185). The settings on record: 15 min, higher = more signal, called active from +8 up or from −8 down.
Sequence of Homeobox protein Hox-A13 (Mus musculus) (Q62424 whole entry, looked up): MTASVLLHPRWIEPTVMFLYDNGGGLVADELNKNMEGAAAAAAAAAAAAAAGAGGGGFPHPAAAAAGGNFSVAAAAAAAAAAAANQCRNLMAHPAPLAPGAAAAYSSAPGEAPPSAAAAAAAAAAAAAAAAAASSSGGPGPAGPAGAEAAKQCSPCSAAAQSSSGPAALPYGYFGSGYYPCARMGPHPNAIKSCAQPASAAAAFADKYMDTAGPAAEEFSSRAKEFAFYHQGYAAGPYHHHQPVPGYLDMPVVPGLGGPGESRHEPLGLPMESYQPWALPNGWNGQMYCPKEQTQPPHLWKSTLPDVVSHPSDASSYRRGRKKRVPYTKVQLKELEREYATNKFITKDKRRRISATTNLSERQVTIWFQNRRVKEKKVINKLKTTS
Assay [4] in a line: inhibitors of hydroxyurea-induced Chk1 phosphorylation, primary screen, imaging, HeLa, phospho-Chk1 antibody, percent positive cells (AID 1186). Conditions: hydroxyurea-induced phospho-Chk1 immunofluorescence imaging, higher = more signal.
The nature of assay [5]: inhibitors of hydroxyurea-induced Chk1 phosphorylation, primary screen, imaging, HeLa, phospho-Chk1 nuclear intensity (AID 1187). The settings on record: hydroxyurea-induced phospho-Chk1 immunofluorescence imaging, higher = more signal.

`CO[C@H]1O[C@H](CO)[C@@H](OC(=O)Nc2ccc3c(c2)OCO3)[C@H](OC(=O)Nc2ccccc2)[C@H]1OC(=O)Nc1ccccc1`: the composite z-score is 0.981 (inactive) in assay [1] and 0.831 in the assay on XIP peptide (Xip251-270). In addition, the z-score in assay [2] is -2.49; in assay [3], -4.76 (inactive); in assay [4], -0.328 (inactive); in assay [5], -0.439 (inactive).
Turning to `CC(C)C[C@@H]1NC(=O)[C@@H]2C[C@H](C(=O)NCCCCCC[N+](C)(C)C)[C@H](c3ccc(O)cc3)N2C1=O`, the results for the composite z-score (in assay [1]; in the assay with XIP peptide (Xip251-270)) were 1.5 (inactive) and 0.535, respectively. Also, the z-score was 0.727 in assay [2], -2.3 (inactive) in assay [3], -0.525 (inactive) in assay [4] and -0.124 (inactive) in assay [5].
Turning to `COc1ccc(C(O)C2C=CC3C(=O)NC(=O)C3N2Nc2ccccn2)cc1OCc1ccccc1` (configuration not stated), the composite z-score is 0.816 (inactive) in assay [1] and -0.0026 in the assay on XIP peptide (Xip251-270). Also, the z-score in assay [2] is -0.235; in assay [3] it was -2.68 (inactive); in assay [4], 0.682 (inactive); in assay [5], 0.581 (inactive).
With `[N-]=[N+]=NCc1ccccc1[C@H]1OC(c2ccc(OCCCO)cc2)=N[C@@]1(CCS(=O)(=O)c1ccccc1)C(=O)N1CCOCC1`, the values for the composite z-score (in assay [1]; in the assay with XIP peptide (Xip251-270)) were 1.53 (inactive) and 0.768, respectively. Further, the z-score in assay [2] is -2.22; in assay [3], -3.2 (inactive); in assay [4], -0.0312 (inactive); in assay [5] it was 0.246 (inactive).
`COc1ccc([Si](C)(C)[C@H]2[C@H](CCn3cc([C@H](O)c4ccccc4)nn3)O[C@@]3(C(=O)N(Cc4cccc(N5CCC5=O)c4)c4ccccc43)[C@@H]2C)cc1`: the composite z-score in assay [1] is 0.275 (inactive); with XIP peptide (Xip251-270) it was 0.444. Further, the z-score is -1.98 in assay [2], -2.56 (inactive) in assay [3], -1.17 (inactive) in assay [4] and -0.364 (inactive) in assay [5].
Consider `COCCOC(=O)N1C(=O)[C@@]2(c3cc(C#CCC(C(=O)OC)C(=O)OC)ccc31)[C@H](c1ccc(O)cc1)N1[C@H](c3ccccc3)[C@H](c3ccccc3)OC(=O)[C@H]1[C@@H]2C(N)=O`, for which the figures for the composite z-score (in assay [1]; in the assay on XIP peptide (Xip251-270)) were 1.39 (inactive) and 0.619, respectively. The z-score in assay [2] was -0.486; in assay [3], -3.8 (inactive); in assay [4] it was 0.676 (inactive); in assay [5], 0.98 (inactive).
Consider `COc1cc(C(O)C2C=CC3C(=O)N(c4ccccc4)C(=O)C3N2Nc2ccc(C#N)cc2)cc(OC)c1OC` (configuration not stated), for which the values for the composite z-score (in assay [1]; with XIP peptide (Xip251-270)) were 1.42 (inactive) and 0.906, respectively. Besides, the z-score in assay [2] was 0.162; in assay [3] it was -4.55 (inactive); in assay [4], 0.859 (inactive); in assay [5], 0.668 (inactive).
For the compound `O=C1C2C=CC(C(O)c3cccs3)N(Nc3ccccc3F)C2C(=O)N1c1ccccc1` (configuration not stated), the results for the composite z-score (in assay [1]; in the assay on XIP peptide (Xip251-270)) were -0.238 (inactive) and 0.111, respectively. The z-score is 0.669 in assay [2], -4.17 (inactive) in assay [3], -0.143 (inactive) in assay [4] and -0.299 (inactive) in assay [5].
On to `O=C1O[C@@H](c2ccccc2)[C@@H](c2ccccc2)N2[C@@H](c3ccc(O)cc3)[C@]3(C(=O)Nc4ccc(C#CC5=CCCCC5)cc43)[C@@H](C(=O)O)[C@H]12`, for which the composite z-score is 1.53 (inactive) in assay [1] and 0.327 in the assay on XIP peptide (Xip251-270). Further, the z-score in assay [2] is 0.202; in assay [3] it was -5.46 (inactive); in assay [4], -0.0372 (inactive); in assay [5], 0.277 (inactive).
`C=CCNC(=O)[C@H]1[C@@H]2C(=O)O[C@@H](c3ccccc3)[C@@H](c3ccccc3)N2[C@@H](c2ccc(O)cc2)[C@]12C(=O)N(C(=O)OCCOC)c1ccc(C#CCCO)cc12`: the composite z-score was 0.855 (inactive) in assay [1] and 0.72 in the assay with XIP peptide (Xip251-270). For the same compound, the z-score in assay [2] is -0.353; in assay [3], -3.9 (inactive); in assay [4] it was -0.537 (inactive); in assay [5], -0.532 (inactive).
In the case of `C[N+](C)(C)CCCCCCNC(=O)[C@H]1C[C@H]2C(=O)N3CCC[C@H]3C(=O)N2[C@H]1c1ccc(O)cc1`, the composite z-score is 1.07 (inactive) in assay [1] and 0.276 in the assay on XIP peptide (Xip251-270). The z-score was -1.03 in assay [2], 0.0641 (inactive) in assay [3], -0.428 (inactive) in assay [4] and -0.356 (inactive) in assay [5].
With `CC(C)N1CC=CC23O[C@@H]4C=CCOC(=O)[C@@H]4[C@H]2C(=O)N(CCO)[C@@H]3C1=O` (some centres not stated), the composite z-score is -0.145 (inactive) in assay [1] and -0.014 in the assay on XIP peptide (Xip251-270). The z-score in assay [2] is 0.74; in assay [3], -2.98 (inactive); in assay [4] it was -0.514 (inactive); in assay [5], -0.419 (inactive).
As for `CC(C)(C)OC(=O)CC[C@@]1(C(=O)NCCN2CCOCC2)N=C(c2ccc(OCCCO)cc2)O[C@@H]1c1ccccc1`, the composite z-score in assay [1] was 1.38 (inactive); with XIP peptide (Xip251-270) it was 0.825. The z-score in assay [2] is 0.248; in assay [3], -4.84 (inactive); in assay [4], -0.396 (inactive); in assay [5], -0.395 (inactive).
Take `CC(C)C[C@@H]1NC(=O)[C@H]2C[C@@H](C(=O)NCCCCCCNC(=O)CS)[C@@H](c3cccc(OCCO)c3)N2C1=O`: the values for the composite z-score (in assay [1]; with XIP peptide (Xip251-270)) were 0.821 (inactive) and 0.792, respectively. In addition, the z-score in assay [2] was -0.0202; in assay [3], -2.77 (inactive); in assay [4] it was 0.0162 (inactive); in assay [5] it was 0.12 (inactive).
Consider `COC(=O)[C@@]1(Cc2ccccc2)[C@H]2c3cc(C(=O)N(C)C)n(Cc4cc(C)n(C)n4)c3C[C@H]2CN1C(=O)c1ccccc1`, for which the composite z-score in assay [1] is -0.0185 (inactive); with XIP peptide (Xip251-270), 0.635. Further, the z-score in assay [2] was -1.19; in assay [3], -5.13 (inactive); in assay [4], 0.489 (inactive); in assay [5] it was 0.42 (inactive).
As to `CN(C)CCCCCCNC(=O)[C@H]1C[C@H]2C(=O)N[C@@H](CCCCN)C(=O)N2[C@H]1c1ccc(O)cc1`, the composite z-score was 5.07 (inactive) in assay [1] and 0.937 in the assay on XIP peptide (Xip251-270). Moreover, the z-score in assay [2] is -0.511; in assay [3] it was -0.281 (inactive); in assay [4], -0.111 (inactive); in assay [5], 0.501 (inactive).
As for `O=C(NCc1ccccc1)[C@]1(CCS(=O)(=O)c2ccccc2)N=C(c2ccc(OCCCO)cc2)O[C@@H]1c1ccccc1`, the composite z-score was 0.605 (inactive) in assay [1] and 0.678 with XIP peptide (Xip251-270). In addition, the z-score was -2.18 in assay [2], -1.13 (inactive) in assay [3], -0.362 (inactive) in assay [4] and -0.255 (inactive) in assay [5].

(Values after PubChem BioAssay.)
